According to PubChem BioAssay AID504773 (Broad Institute, 2011):
Potency and affinity values are given separately. Calls of active or inactive are those of the source.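 Rule for the calls: active = polarization signal falls with dose and the fitted half-maximal concentration is at or below ten times the sample's top valid dose; inconclusive = flat curve at 30 to 70% inhibition, or poor fit; inactive = signal rises, flat within 30%, or potency beyond limit.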

molecular target: Golgi-associated PDZ and coiled-coil motif-containing protein (Homo sapiens) (UniProt Q9HD26); assay: potency against CAL PDZ-peptide interaction – biochemical, fluorescence polarization, Cerulean-tagged CAL PDZ, cherry-picks, dose response (AID 504773); conditions: CAL PDZ-peptide binding, 1 h; series mostly up to 50 µM

outcome, inactive:
FC(F)(F)c1cc(-c2cccs2)nc2ncnn12
COc1ccc(CCn2c(=S)[nH]c3ccc(N4CCOCC4)cc3c2=O)cc1OC
CCOCCCNC(=O)c1ccc2c(=O)n(Cc3ccc4c(c3)OCO4)c(=S)[nH]c2c1
O=[N+]([O-])c1ccc(N/N=C/c2cccnc2)cc1
CN(C)C1(CNC(=O)C2CCC(=O)N(CCc3ccc(Cl)cc3)C2)CCCCC1 (configuration not stated)
COc1ccc(S(=O)(=O)N2CC(=O)Nc3ccccc32)cc1F
N#Cc1ccc(CC(=O)c2ccccc2)[nH]c1=O
Cc1cc(NC(=O)Cc2ccc(Br)cc2)no1
CC(=O)Nc1ccc(N/C=C/C(=O)c2ccccc2)cc1
Cc1ccc(CN(C(=O)c2ccco2)C(C(=O)NC2CCCC2)c2cccnc2)cc1 (configuration not stated)
COc1ccc(CN2CN(C3CCCC3)CSC2=S)cc1
Cc1c(Cl)c(C(F)(F)F)nn1CC(=O)NCc1ccco1
Cc1ccc(S(=O)(=O)N2CCN(CCC#N)CC2)cc1
Cc1ccc2nc(NS(C)(=O)=O)sc2c1
COC(=O)c1ccccc1NC(=O)n1cc(C)cn1
CCCOc1ccc(S(=O)(=O)Nc2ccccn2)c2ccccc12
c1cc(-c2nnc(-c3ccncc3)o2)ccn1
COC(=O)N/N=C/c1sc(N2CCCCC2)nc1-c1cccs1
O=C(Cc1ccccc1)NN=C1CCCC1
CCN(CC)S(=O)(=O)c1ccc(/C=C/C(=O)OCC(=O)N(C)C)cc1
O=C(NC(=S)NCCCN1CCOCC1)c1ccc(Br)cc1
COc1cc(C(=O)ON=C2C(C)=CC(=O)C=C2C)cc(OC)c1OC
Cc1ccc(/C=N/NC(=O)NN(C)c2ncc(C(F)(F)F)cc2Cl)cc1
COc1cc(C2NC(=O)NC(C)=C2C(=O)OC2CCCCC2)cc(Br)c1O (configuration not stated)
COc1ccc(CSc2ncnc3sccc23)cc1F
Cc1cccc(-n2nc(C)c3c2NC2=C(C(=O)CCC2)C3c2ccccn2)c1 (configuration not stated)
CC(=Nc1ccccc1O)c1sc2ccccc2c1O
Oc1ccc(C=Nc2cccc3ccccc23)c(O)c1
O=C(Nc1ccc([N+](=O)[O-])cc1)Nc1cnccn1
COc1ccc(Oc2nc3c(c(=O)n(C)c(=O)n3C)n2C)cc1
CCOC(=O)C1(Cc2cccc(Cl)c2)CCCN(C(=O)c2cccc(C)n2)C1 (configuration not stated)
O=C(NCCCn1ccnc1)c1ccccc1F
Oc1ccccc1N=Cc1c(O)ccc2oc3c(c12)CCCC3
CCC(C)(C)NC(=O)CSc1nc(Cc2ccccc2)nc2ccccc12
O=C(CCC(=O)N1CCN(c2ccccc2F)CC1)N1CCN(c2ccccc2)CC1
CCC1C(=O)NCCN1C(=O)CCc1nnc(CCc2ccc(OC)cc2)o1 (configuration not stated)
COCc1cc(C)nc(SCc2ccccc2)c1C#N
